Where “and” joins values, the source holds several entries; their conditions need not be identical. Equal values may be shown once. More than one record can exist for a structure, and the calls need not agree. Calls of active or inactive are those of the source. Rule for the calls: active = hit-call score of the fitted dose curve at least 0.9, where 1 is the maximum; inactive = score below 0.9.
How the values were obtained:
[1] = read-out: Urokinase-type plasminogen activator receptor (uPAR), PLAUR (gene 5329); assay: BSK_4H_uPAR: BioMAP Diversity Plus: 4H Assay for Urokinase-type plasminogen activator receptor (uPAR) Biomarker Activity (AID 2283030); conditions: primary human endothelial cells (HUVEC); actives raise or lower the signal
Summary of the method: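 uPAR level read by ELISA on HUVEC cultures (BioMAP 4H) 24 h post-dosing, analyzed for gain or loss relative to DMSO. Parallel SRB staining assessed overt cytotoxicity.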

[2] = read-out: Vascular endothelial growth factor receptor 2 (Homo sapiens) (UniProt P35968); assay: BSK_4H_VEGFRII: BioMAP Diversity Plus: 4H Assay for Vascular endothelial growth factor receptor 2 (VEGFR2) Biomarker Activity (AID 2283031); conditions: primary human endothelial cells (HUVEC); actives raise or lower the signal;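 for AC50: cell-surface VEGFR2 protein level quantified by ELISA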
Summary of the method: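 Measured by ELISA after 24 h of compound treatment: VEGFR2 on primary human umbilical vein endothelial cells, fitted in both directions relative to DMSO. Parallel cultures received SRB staining (560 nm) for overt cytotoxicity.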

[3] = read-out: Vascular cell adhesion molecule 1 (VCAM1), VCAM1 (gene 7412); assay: BSK_4H_VCAM1: BioMAP Diversity Plus: 4H Assay for Vascular cell adhesion molecule 1 (VCAM1) Biomarker Activity (AID 2283033); conditions: primary human endothelial cells (HUVEC); actives raise or lower the signal
Summary of the method: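 VCAM-1 ELISA read 24 h after chemical dosing of HUVEC in the BioMAP 4H system, with gain or loss of signal fitted relative to DMSO. Parallel SRB staining (560 nm) checked overt cytotoxicity.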

[4] = read-out: Interferon-gamma inducible Protein 10 (IP10), CXCL10 (gene 3627); assay: BSK_BE3C_IP10: BioMAP Diversity Plus: BE3C Assay for Interferon-gamma inducible Protein 10 (IP10) Biomarker Activity (AID 2283034); conditions: primary human bronchial epithelial cells; actives raise or lower the signal
Summary of the method: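 IP-10 quantified by ELISA in human primary bronchial epithelial cell cultures at 24 hours post-dosing. Gain or loss of signal fitted relative to DMSO; parallel SRB staining assessed overt cytotoxicity.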

[5] = read-out: Monokine induced gamma interferon (MIG), CXCL9 (gene 4283); assay: BSK_BE3C_MIG: BioMAP Diversity Plus: BE3C Assay for Monokine induced gamma interferon (MIG) Biomarker Activity (AID 2283035); conditions: primary human bronchial epithelial cells; actives raise or lower the signal
Summary of the method: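 Dose cells (human primary bronchial epithelial), incubate 24 h, quantify MIG by ELISA, then fit concentration–response in both directions relative to DMSO control.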

[6] = read-out: Transforming growth factor beta 1 (TGFb1), TGFB1 (gene 7040); assay: BSK_BE3C_TGFb1: BioMAP Diversity Plus: BE3C Assay for Transforming growth factor beta 1 (TGFb1) Biomarker Activity (AID 2283036); conditions: primary human bronchial epithelial cells; actives raise or lower the signal
Summary of the method: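 ELISA readout of TGF-b1 from human lung bronchial epithelial primary cells, taken 24 h post-treatment. Gain or loss of signal fitted relative to DMSO baseline, with parallel SRB staining for overt cytotoxicity.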

[7] = read-out: Plasminogen activator inhibitor-1 (PAI1), SERPINE1 (gene 5054); assay: BSK_BE3C_PAI1: BioMAP Diversity Plus: BE3C Assay for Plasminogen activator inhibitor-1 (PAI1) Biomarker Activity (AID 2283037); conditions: primary human bronchial epithelial cells; actives raise or lower the signal
Summary of the method: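 PAI-1 was measured by ELISA in human primary bronchial epithelial cultures 24 h after chemical dosing, with cytotoxicity checked by SRB total-protein staining in parallel cultures. Activity was fitted in both directions relative to DMSO.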

[8] = read-out: urokinase plasminogen activator (uPA), PLAU (gene 5328); assay: BSK_BE3C_uPA: BioMAP Diversity Plus: BE3C Assay for urokinase plasminogen activator (uPA) Biomarker Activity (AID 2283038); conditions: primary human bronchial epithelial cells; actives raise or lower the signal
Summary of the method: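 ELISA for uPA on human primary bronchial epithelial cultures 24 h post-treatment, gain or loss against DMSO. Parallel SRB staining (0.1% after 10% TCA fixation, 560 nm) assessed overt cytotoxicity.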

[9] = read-out: Urokinase-type plasminogen activator receptor (uPAR), PLAUR (gene 5329); assay: BSK_BE3C_uPAR: BioMAP Diversity Plus: BE3C Assay for Urokinase-type plasminogen activator receptor (uPAR) Biomarker Activity (AID 2283039); conditions: primary human bronchial epithelial cells; actives raise or lower the signal
Summary of the method: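 uPAR levels were measured by ELISA after 24 h compound treatment of primary human bronchial epithelial cells, fitted in both directions relative to DMSO. Parallel SRB staining served as the cytotoxicity read-out.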

[10] = read-out: Interleukin-6 (IL6), IL6 (gene 3569); assay: BSK_CASM3C_IL6: BioMAP Diversity Plus: CASM3C Assay for Interleukin-6 (IL6) Biomarker Activity for (AID 2283040); conditions: primary human coronary artery smooth muscle cells; actives raise or lower the signal
[11] = read-out: Tissue plasminogen activator (tPA), PLAT (gene 5327); assay: BSK_BE3C_tPA: BioMAP Diversity Plus: BE3C Assay for Tissue plasminogen activator (tPA) Biomarker Activity (AID 2283041); conditions: primary human bronchial epithelial cells; actives raise or lower the signal
Summary of the method: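 tPA measured by ELISA 24 h after dosing human primary bronchial epithelial cells (BE3C system). Changes in either direction were fitted against DMSO. Parallel cultures were stained with SRB to flag overt cytotoxicity.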

[12] = read-out: Interleukin-8 (IL8), CXCL8 (gene 3576); assay: BSK_CASM3C_IL8: BioMAP Diversity Plus: CASM3C Assay for Interleukin-8 (IL8) Biomarker Activity (AID 2283042); conditions: primary human coronary artery smooth muscle cells; actives raise or lower the signal;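 note: IL-8 protein level quantified by ELISA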
[13] = read-out: Human Leukocyte Antigen - DR isotype (HLADR), HLA-DRA (gene 3122); assay: BSK_CASM3C_HLADR: BioMAP Diversity Plus: CASM3C Assay for Human Leukocyte Antigen - DR isotype (HLADR) Biomarker Activity (AID 2283043); conditions: primary human coronary artery smooth muscle cells; actives raise or lower the signal;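 note: cell-surface HLA-DR protein level quantified by ELISA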
[14] = read-out: Macrophage colony-stimulating factor (MCSF), CSF1 (gene 1435); assay: BSK_CASM3C_MCSF: BioMAP Diversity Plus: CASM3C Assay for Macrophage colony-stimulating factor (MCSF) Biomarker Activity (AID 2283044); conditions: primary human coronary artery smooth muscle cells; actives raise or lower the signal;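 note: M-CSF protein amount quantified by ELISA after 24 h exposure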
[15] = read-out: Low-density lipoprotein receptor (LDLR), LDLR (gene 3949); assay: BSK_CASM3C_LDLR: BioMAP Diversity Plus: CASM3C Assay for Low-density lipoprotein receptor (LDLR) Biomarker Activity (AID 2283045); conditions: primary human coronary artery smooth muscle cells; actives raise or lower the signal;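 note: LDLR protein level on the cell surface quantified by ELISA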
[16] = read-out: Monocyte Chemoattractant Protein-1 (MCP1), CCL2 (gene 6347); assay: BSK_CASM3C_MCP1: BioMAP Diversity Plus: CASM3C Assay for Monocyte Chemoattractant Protein-1 (MCP1) Biomarker Activity (AID 2283046); conditions: primary human coronary artery smooth muscle cells; actives raise or lower the signal;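 note: MCP-1 level quantified by ELISA 24 h after dosing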
[17] = BSK_CASM3C_Proliferation: Cell Proliferation Assessment in the BioMAP Diversity Plus: CASM3C Assay (AID 2283047); conditions: primary human coronary artery smooth muscle cells;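 note: sulforhodamine B total protein stain as relative cell number at 560 nm; sub-confluent cells exposed 48 h before staining; fitted both ways against DMSO so gain or loss of cell number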
[18] = read-out: Monokine induced gamma interferon (MIG), CXCL9 (gene 4283); assay: BSK_CASM3C_MIG: BioMAP Diversity Plus: CASM3C Assay for Monokine induced gamma interferon (MIG) Biomarker Activity (AID 2283048); conditions: primary human coronary artery smooth muscle cells; actives raise or lower the signal;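 note: MIG protein level measured by ELISA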
[19] = read-out: serum amyloid A (SAA), SAA1 (gene 6288); assay: BSK_CASM3C_SAA: BioMAP Diversity Plus: CASM3C Assay for serum amyloid A (SAA) Biomarker Activity (AID 2283049); conditions: primary human coronary artery smooth muscle cells; actives raise or lower the signal;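 note: SAA protein level quantified by ELISA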
[20] = read-out: Human Leukocyte Antigen - DR isotype (HLADR), HLA-DRA (gene 3122); assay: BSK_BE3C_HLADR: BioMAP Diversity Plus: BE3C Assay for Human Leukocyte Antigen - DR isotype (HLADR) Biomarker Activity (AID 2283032); conditions: primary human bronchial epithelial cells; actives raise or lower the signal
Summary of the method: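 Cell-surface HLA-DR ELISA readout at 24 h after dosing in the BE3C primary human lung bronchial epithelial system; gain or loss of signal against DMSO, with parallel sulforhodamine B staining of total protein for overt cytotoxicity.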

Measured: AC50

O=NN(c1ccccc1)c1ccccc1
inactive: [1] | [2] | [3] | [4] | [5] | [6] | [7] | [8] | [9] | [10] | [11] | [12] | [13] | [14] | [15] | [16] | [17] | [18] | [19]

NS(=O)(=O)C(F)(F)C(F)(F)C(F)(F)C(F)(F)C(F)(F)C(F)(F)C(F)(F)C(F)(F)F
inactive: [2] | [5] | [8] | [9] | [10] | [11] | [12] | [13] | [14] | [15] | [16] | [17] | [18] | [19]
active: [1] 29.3 µM and 43.7 µM and 45.6 µM | [2] 28.5 µM and 30 µM | [3] 32.1 µM and 50.1 µM and 46 µM | [4] 10.2 µM and 27 µM and 23.1 µM | [5] 58.2 µM and 54.8 µM | [7] 10.4 µM and 17.1 µM and 15.5 µM | [8] 47.3 µM and 55.1 µM | [9] 51.1 µM and 54.9 µM | [11] 45.5 µM and 37 µM | [13] 26.2 µM and 46.2 µM | [14] 31.3 µM and 49 µM | [15] 44.3 µM | [16] 30 µM | [17] 54.4 µM and 50.9 µM | [18] 39.8 µM | [19] 46.8 µM

CC(c1ccc(O)cc1)(c1ccc(O)cc1)c1ccc(O)cc1
active: [1] 30.8 µM | [20] 2.08 µM | [3] 24 µM | [4] 2.57 µM | [5] 2.2 µM | [6] 1.92 µM | [7] 3.29 µM | [8] 3.25 µM | [9] 2.4 µM | [11] 3.85 µM | [13] 4.44 µM | [14] 3.11 µM | [16] 5.43 µM | [17] 27.2 µM | [18] 5.35 µM
inactive: [2] | [10] | [12] | [15] | [19]

CCNc1nc(NC(C)C)nc(SC)n1
inactive: [1] | [2] | [20] | [3] | [4] | [5] | [7] | [8] | [9] | [10] | [11] | [12] | [13] | [14] | [15] | [16] | [17] | [18] | [19]

O=C(NC(=O)c1c(F)cccc1F)Nc1cc(Cl)c(OC(F)(F)C(F)F)c(Cl)c1
inactive: [1] | [2] | [3] | [4] | [5] | [6] | [7] | [8] | [9] | [10] | [11] | [12] | [13] | [14] | [15] | [16] | [17] | [18] | [19]

Nc1ccc(-c2ccc(N)cc2)cc1
inactive: [1] | [2] | [20] | [3] | [4] | [5] | [7] | [8] | [9] | [10] | [12] | [13] | [14] | [15] | [16] | [17] | [18] | [19]
active: [11] 6.73 µM

C=CC(=O)NCNC(=O)C=C
inactive: [1] | [2] | [20] | [3] | [4] | [5] | [6] | [7] | [8] | [9] | [10] | [11] | [12] | [13] | [14] | [15] | [16] | [17] | [18] | [19]

Oc1ccc(Cl)cc1Cl
inactive: [1] | [2] | [20] | [3] | [4] | [5] | [7] | [8] | [9] | [10] | [11] | [12] | [13] | [14] | [15] | [16] | [17] | [18] | [19]

Oc1ccc(C(c2ccc(O)cc2)(C(F)(F)F)C(F)(F)F)cc1
active: [1] 32.5 µM | [20] 20.1 µM | [3] 29.3 µM | [4] 24.1 µM | [5] 37.3 µM | [6] 28.5 µM | [7] 21.4 µM | [8] 38.2 µM | [9] 38.1 µM | [11] 21.8 µM | [17] 20 µM | [19] 37.6 µM
inactive: [2] | [10] | [12] | [13] | [14] | [16] | [18]

C1CC2OC2CC1C1CO1 (stereo not drawn)
inactive: [1] | [2] | [20] | [3] | [4] | [5] | [7] | [8] | [9] | [10] | [11] | [12] | [13] | [14] | [15] | [16] | [17] | [18] | [19]

COc1ccc(O)c(C(C)(C)C)c1
inactive: [1] | [2] | [20] | [3] | [4] | [5] | [7] | [8] | [9] | [10] | [11] | [12] | [13] | [14] | [15] | [16] | [17] | [18] | [19]
active: [12] 5.43 µM | [18] 3.97 µM

C=CC(N)=O
inactive: [1] | [2] | [20] | [3] | [4] | [5] | [7] | [8] | [9] | [10] | [11] | [12] | [13] | [14] | [15] | [17] | [18] | [19]
active: [16] 0.887 µM

— PubChem BioAssay (EPA / NIEHS)
